# Results filed as inconclusive are left out. Unmarked numbers belong to inactive results. The call rests on the fitted dose curve.
# Assay: qHTS for Inhibitors of Cell Surface uPA Generation: Wild-type Protective Antigen (WT-PrAg) Counterscreen for Cherry-picked Compounds; further: 0% is about no effect
# Conditions: cells, WT protective antigen toxicity counterscreen; series mostly up to 115 µM; activity (protection): at the top concentration
row,Structure (SMILES),activity (protection) [%]
1,CCOC(=O)CN1C(=O)N[C@@H](c2ccccc2)C(C(C)=O)=C1C,0.206
2,COc1cccc(NC(=O)CN(C)C(=O)c2csc3c2CCCC3)c1,3.05
3,COc1cc(CN2CCN(c3ncccn3)CC2)cc(OC)c1,-0.252
4,O=C(Nc1c(C(=O)O)oc2ccc(Br)cc12)c1ccccc1,-2.48
5,Cc1ccc2c(c1)N(CC(=O)NCCCc1ccccc1)C(=O)c1cccnc1O2,2.62
6,COc1ccc(NC(=O)c2nn(C)c3c2CS(=O)(=O)c2ccccc2-3)cc1,-0.433
7,Cc1ccc(NC(=O)CCCn2c(=S)[nH]c3ccsc3c2=O)cc1C,4.68
8,C[C@H](CO)N1C[C@H](C)[C@@H](CN(C)C(=O)Nc2ccccc2)Oc2ccc(NC(=O)Cn3cnnn3)cc2C1=O,-0.0378
9,CC(C)(C)OC(=O)NCCCCCNC(=O)c1[nH]cnc1C(=O)Nc1ccc(Cl)cc1,-1.37
10,COc1cccc(C(=O)Cn2c(NCCCO)nc3ccccc32)c1,-0.884
11,Cc1cc(C)cc(S(=O)(=O)c2cn(C)c3cc(N4CCN(C)CC4)c(F)cc3c2=O)c1,-0.207
12,CC(C)NCC1CCc2cc(CO)c([N+](=O)[O-])cc2N1 (configuration not stated),4.76
13,CN(CCCNC(=O)Cn1cccc1C(=O)c1ccccc1)C1CCCCC1,-2.26
14,CC1CCCC(NC(=O)CNC(=S)N(Cc2ccccc2)Cc2cccs2)C1C (configuration not stated),-1.4
15,O=C(COc1cc2oc(=O)cc(-c3ccccc3)c2cc1Cl)NC(Cc1c[nH]c2ccc(O)cc12)C(=O)O (configuration not stated),0.799
16,COc1ccc(C2=C/C(=C\c3ccccc3OC(C)=O)C(=O)O2)cc1,-1.93
17,CCOc1cc(C)c(S(=O)(=O)N2CCCCC2)cc1C,-1.61

# Reference: PubChem BioAssay AID720518 (National Center for Advancing Translational Sciences (NCATS), 2013)
